# Measurements from PubChem BioAssay (NCATS).
# Inconclusive results are not listed. Unmarked numbers belong to inactive results. Calls of active or inactive are those of the source. Calls come from the whole dose curve.
# Biological target: Peroxisome proliferator-activated receptor delta (Homo sapiens) (UniProt Q03181)
# Test: qHTS assay for small molecule agonists of peroxisome proliferator-activated receptor delta signaling (AID 588534);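 note: 0% = DMSO basal wells and 100% = positive control agonist at 10 µM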
# Conditions: HEK293T PPARdelta-UAS-bla, beta-lactamase ratio, 18 h; series mostly up to 76.7 µM; activation: at the top concentration
# From the text: NIH Chemical Genomics Center [NCGC] U.S. Environmental Protection Agency [EPA] National Institutes of Environmental Health Sciences [NIEHS] National Toxicology Program [NTP] NCGC Assay Overview The Peroxisome proliferator-activated receptors (PPARs) are lipid-activated transcription factors of the nuclear receptor superfamily with three distinct subtypes namely PPAR alpha, PPAR delta (also called PPAR beta) and PPAR gamma. All these subtypes heterodimerizes with Retinoid X receptor (RXR) and have different physiological functions. […] This role of PPAR delta implicates the potential use of its ligands in the treatment of metabolic disorders.
# Compounds were screened in a titration series in 1536-well format. […] Concentration-response titration points for each compound were fitted to the Hill equation yielding concentrations of half-maximal stimulation (EC50) and maximal response (efficacy) values. qHTS protocol for PPAR-delta beta-lactamase assay in agonist mode [Step] [Parameter] [Value] [Description] 1. Reagent; 6 uL; 4000 cells/well 2. Incubation; 37 C for 5 hrs 3. Compounds; 23 nL; 0.59 nM to 92 uM 4. […] Incubation; 37 C for 18 hrs 6. Detection reagent; 1 uL of CCF4-dye 7. Incubation; RT for 2 hrs 8. Detection; Fluorescence; Envision plate reader
# Peroxisome proliferator-activated receptor delta (Homo sapiens), sequence (Q03181 whole entry, looked up): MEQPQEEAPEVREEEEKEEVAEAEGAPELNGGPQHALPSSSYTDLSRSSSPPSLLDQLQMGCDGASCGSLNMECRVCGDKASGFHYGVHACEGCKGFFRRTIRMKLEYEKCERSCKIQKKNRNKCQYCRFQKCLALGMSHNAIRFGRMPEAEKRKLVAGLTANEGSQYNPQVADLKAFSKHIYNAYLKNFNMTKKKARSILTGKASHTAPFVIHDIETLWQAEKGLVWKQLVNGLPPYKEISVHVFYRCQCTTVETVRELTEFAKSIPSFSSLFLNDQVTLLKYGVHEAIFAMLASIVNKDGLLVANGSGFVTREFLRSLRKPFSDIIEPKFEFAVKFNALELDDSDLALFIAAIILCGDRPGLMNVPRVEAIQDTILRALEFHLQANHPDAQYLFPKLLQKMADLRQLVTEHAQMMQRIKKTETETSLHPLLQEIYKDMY
Structure (SMILES),activation [%],outcome
Cc1ccccc1Br,0.0217,–
C=CC(=O)OCCCCCCOC(=O)C=C,–,inactive
COC[C@H](C)N(C(=O)CCl)c1c(C)csc1C,-6.41,–
Cc1ccc(Br)cc1,0.0493,–
O=C=Nc1ccc(Cl)cc1,-0.393,–
COCC(=O)O,–,inactive
O=C1CCCC/C=C/CCCCCCCCCO1,-1.89,–
CO,2.5,–
BrC(Br)C(Br)Br,10.2,–
CC/C(=N\OC/C=C/Cl)C1=C(O)CC(C2CCOCC2)CC1=O (stereo not given),-5.2,–
CCCCCCCC/C=C\CCCCCCCCCCCCC,-3.56,–
Nc1ccc([N+](=O)[O-])c(N)c1,11.9,–
CCCCCCCCCCCCCCCCN(C)C,2.03,–
O=[N+]([O-])c1ccc(F)cc1F,-1.74,–
O=C(O)CC(C(=O)O)C(CC(=O)O)C(=O)O (stereo not given),–,inactive
Cc1ccc(C)o1,6.27,–
CNc1nc(=O)n(C2CCCCC2)c(=O)n1C,0.526,–
CCCCCCCCCCCCCCCCCCN,1.25,–
CC/C=C1/OC(=O)c2ccccc21,-0.941,–
CCOC(=O)Nc1cccc(OC(=O)Nc2ccccc2)c1,-0.0264,–

Structure (SMILES),activation [%],outcome
Cc1ccc(S(=O)(=O)NC2CCCCC2)cc1,7.76,–
O=[N+]([O-])c1ccccc1CCO,-2.16,–
C=CC(=O)OCCCC,8.81,–
OC1CCCC1,-2.62,–
C#CC(C)(C)NC(=O)c1cc(Cl)cc(Cl)c1,-6.27,–
FC(F)(F)c1ccc(Cl)cc1,–,inactive
CC(C)[C@@H]1CC[C@@H](C)C[C@H]1O,1.51,–
Nc1ncnc2c1ncn2[C@H]1CC[C@@H](CO)O1,–,inactive
CC(C)=CCC[C@@H](C)[C@H]1CC[C@@]2(C)C3=C(CC[C@]12C)[C@@]1(C)CC[C@H](O)C(C)(C)[C@@H]1CC3,0.221,–
CC1(C)[C@H](C(=O)O[C@H](C#N)c2cccc(Oc3ccccc3)c2)[C@@H]1/C=C(\Cl)C(F)(F)F,-0.459,–
COc1cc(OC)nc(NC(=O)NS(=O)(=O)c2cc(NC=O)ccc2C(=O)N(C)C)n1,-6.84,–
Cl[Si](Cl)(c1ccccc1)c1ccccc1,-1.87,–
C[C@]12CCC(=O)C=C1CC[C@@H]1[C@@H]2[C@@H](O)C[C@]2(C=O)[C@@H](C(=O)CO)CC[C@@H]12,-4.41,–
C1CCC2OC2C1 (stereo not given),1.99,–
O=C(O)c1ccccc1C(=O)O,0.141,–
Cc1ccc2c(c1[N+](=O)[O-])C(=O)c1ccccc1C2=O,-6.51,–
CCOP(=O)(NC(C)C)Oc1ccc(S(C)=O)c(C)c1 (stereo not given),4.43,–
CCCCC(=O)N(C)C,9.07,–
COC(=O)c1ccc(C=O)cc1,-4.93,–
CC(C=O)Cc1ccc(C(C)(C)C)cc1 (stereo not given),–,inactive
